Structures are written as SMILES. Out of some 6,700 compounds screened, about 20 (0.3%) were called active. Only a selection was taken, and actives are over-represented in it overall. Values without a mark were called inactive.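 How the source made its calls: active means mean percent activation in the counterscreen above 29.09%; inactive means the rest.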

For this assay, the target named is Glucose-dependent insulinotropic receptor (Homo sapiens) (UniProt Q8TDV5). Nature of the assay: GPR119 activators in beta-arrestin cells, counter-screen for GPR151 activator project, cell-based, PathHunter beta-arrestin, luminescence, triplicate (AID 1508611).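 Further: counterscreen on off-target GPR119 to flag nonselective hits from the GPR151 activator screen.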 To be noted: 90 min, at 11.2 µM, stronger effect = higher value, 0 = compound-well median, 100 = enzyme-acceptor control. A general note: Counterscreens check selectivity or assay interference.
Sequence of Glucose-dependent insulinotropic receptor (Homo sapiens) (Q8TDV5 whole entry, looked up): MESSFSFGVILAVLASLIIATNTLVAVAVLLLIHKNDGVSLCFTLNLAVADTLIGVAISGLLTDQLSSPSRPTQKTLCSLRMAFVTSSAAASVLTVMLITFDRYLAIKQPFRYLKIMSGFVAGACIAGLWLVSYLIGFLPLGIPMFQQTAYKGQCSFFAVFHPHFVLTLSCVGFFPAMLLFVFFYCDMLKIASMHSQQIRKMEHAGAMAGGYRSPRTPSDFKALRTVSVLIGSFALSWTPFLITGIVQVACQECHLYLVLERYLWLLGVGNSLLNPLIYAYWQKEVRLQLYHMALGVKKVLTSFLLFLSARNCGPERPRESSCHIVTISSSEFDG
`CN(C)c1cccc(Nc2cc(C(=O)Nc3ccc(N4CCOCC4)cc3)ccn2)c1`: the activation is -10.4%.

For `FC(F)(F)c1ccc(Cn2cnc3c(NCc4cccc(C(F)(F)F)c4)nc(Nc4ccc(N5CCOCC5)cc4)nc32)cc1`, the activation was -10.4%.

On to `CCc1nnc2n1N(C(C)=O)C(c1ccc3c(c1)CCCC3)=C(C(C)=O)S2`, for which the activation was 3.36%.

With `O=C(COc1ccc([N+](=O)[O-])cc1)Nc1ccc2oc(-c3cccc(F)c3)nc2c1`, the activation was -7.11%.

As for `CCCCc1ccc(N=Cc2nc(-c3cccc4ccccc34)oc2O)cc1`, the activation was -7.98%.

Regarding `O=C(Nc1cccc(N2CCC(NCc3ccon3)CC2)c1)c1cccnc1`, the activation is 18.2%.

As to `O=C(c1cc([N+](=O)[O-])ccc1NC1CCCCC1)N1CCOCC1`, the activation was -18.9%.

Turning to `CCN(CC)c1nc(Nc2ccccc2)nc(Nc2ccccc2)n1`, the activation was 5.68%.

For `CC(C)N1CCc2c(sc(NC(=O)Cc3ccccc3)c2C#N)C1`, the activation is -3.52%.

For the compound `Cc1ccc[n+](-c2ncnc(N)c2[N+](=O)[O-])c1`, the activation is -3.57%.

For the compound `CC(=O)Cn1c(=O)c2c(nc3n2CCCN3c2ccc(Br)cc2)n(C)c1=O`, the activation was 8.64%.

`Cc1ccccc1C(=O)NCc1nc(-c2ccc(Cl)cc2)no1`: the activation was 10.3%.

Take `O=C(NCc1ccsc1)c1ccc(-n2cccc2)cc1`: the activation is -3.28%.

`C=C(C)CSc1nc2sc3c(c2c(=O)n1-c1ccc(OC)cc1)CC(C)(C)OC3`: the activation is 13.8%.

As for `CC(=O)Nc1nc(C(=O)Nc2nc(-c3sc(C)nc3C)cs2)cs1`, the activation was 13.5%.

As for `COc1cccc(C(=O)NC(=S)Nc2ccc(OC)cc2OC)c1`, the activation is 5.05%.

On to `COc1ccc(C(=O)Cc2cc3ccccc3oc2=O)c(OC)c1`, for which the activation was -8.7%.

`COc1ccc(-c2nnc(SCCC#N)o2)cc1`: the activation is -4.81%.

In the case of `COc1ccc(-c2noc(N3CCC(C(=O)NCCCN4CCN(C)CC4)CC3)n2)cc1`, the activation was 3.82%.

As for `CCN(CC)C(=O)C1CCCN(c2cccc(C(=O)NCCc3ccc(OC)cc3)n2)C1` (stereo unspecified), the activation was -12.6%.

As to `Cc1cccc(NC(=O)CSc2nc3[nH]ncc3c(=O)[nH]2)c1`, the activation was 0.57%.

In the case of `O=C(Cc1cccs1)NCCC1=CCCCC1`, the activation was 0.59%.

As for `c1ccc(-c2ccc(OCCCNCCN3CCOCC3)cc2)cc1`, the activation is -6.67%.

As for `O=C(COc1ccc(S(=O)(=O)NCCc2ccccc2)cc1)NC1CC1`, the activation is -10.3%.

Turning to `Cc1cccc(-n2nc3c(c2NC(=O)CCC2CCCCC2)CS(=O)(=O)C3)c1C`, the activation was 7.21%.

`Cc1nc(-c2cccc(NC(=O)C3CC(=O)c4ccccc43)c2)cs1` (stereo unspecified): the activation was 4.74%.

With `CC(=O)NC(CC(=O)O)c1ccc(F)cc1` (stereo unspecified), the activation is 3.48%.

With `Cc1cc(Nc2ccc(F)cc2)n2cnnc2n1`, the activation is -9.37%.

For the compound `CCC(C)Nc1nc2c(c(=O)[nH]c(=O)n2C)n1CC(O)COC(C)C` (stereo unspecified), the activation was -3.29%.

With `O=C(C(Cc1ccccc1)N1C(=O)C2C3c4ccccc4C(c4ccccc43)C2C1=O)N1CCOCC1` (stereo unspecified), the activation was 7.72%.

With `COCCn1c(C)cc(C(=O)CSc2nnc(-c3ccccc3)o2)c1C`, the activation was 0.76%.

Turning to `COc1ccc2c(c1)C=C(CN1CCN(CC3CCCCC3)C(CCO)C1)CO2` (stereo unspecified), the activation was 10.3%.

Turning to `COc1cc(NC(=O)c2sc3ncnc(N4CCCCC4)c3c2C)cc(OC)c1OC`, the activation was 0.56%.

As to `NC(=O)C1CCN(C(=O)c2ccc(-c3ccccc3)cc2)CC1`, the activation is -13.1%.

Turning to `Cc1cc(N2CCOCC2)ccc1C=C1C(=O)c2ccccc2C1=O`, the activation was 1.45%.

For the compound `COCCNC(=O)CSc1nccn1Cc1ccco1`, the activation is 5.14%.

Take `O=C(c1ccccc1)N1CCCCC(Sc2ncnc3sc4c(c23)CCCC4)C1=O` (stereo unspecified): the activation is 0.65%.

On to `C=CCN1C(=O)CC(C(=O)OC)C12CCN(C1CCN(C(=O)OCC)CC1)CC2` (stereo unspecified), for which the activation is -5.11%.

Turning to `CCOc1cc2c(cc1OCC)C(c1ccc3ccccc3c1)NCC2` (stereo unspecified), the activation was -1.89%.

As to `COc1nc(Nc2ccccc2)nc(-c2c(C)noc2C)n1`, the activation was -7.06%.

Take `Cc1ccc(NCC(=O)N/N=C\c2ccc(I)o2)cc1`: the activation is -0.01%.

Take `CC(C)(C)NC(=O)Cc1coc2ccc3ccccc3c12`: the activation is -5.33%.

For `COc1ccc(OC)c(NC(=S)Nc2ccccn2)c1`, the activation was -19.3%.

As for `CC(=O)c1c(C)[nH]c(C(=O)N2CCN(c3ccc(Cl)cc3)CC2)c1C`, the activation was 2.38%.

With `Cc1ccc(N2C(=O)CC(N3CCN(Cc4ccc(Cl)cc4)CC3)C2=O)cc1Cl` (stereo unspecified), the activation is 6.82%.

In the case of `CCc1ccc(-n2c(C)c(C)n3c4c(=O)n(CC)c(=O)n(C)c4nc23)cc1`, the activation was -2.08%.

Turning to `c1cncc(Nc2nc(NC3CC3)c3ncn(C4CCCCC4)c3n2)c1`, the activation is -7.65%.

As for `Oc1ccc(Cn2cc[nH]c2=S)cc1`, the activation was -8.52%.

`Cc1ccc2cc(C#N)c(SCCO)nc2c1`: the activation was -5.53%.

For the compound `O=C(CCc1ccccc1)Nc1cccc(C(=O)N2CCOCC2)c1`, the activation is -6.29%.

For `CCN1CCCC1CNc1nc(=S)[nH]c2ccccc12` (stereo unspecified), the activation was -5.74%.
